# D1 antag: Antagonist of Human D 1 Dopamine Receptor: qHTS. 3.2% of 360,000 active. activity change, negative = inhibition, % at 10 µM. HEK293 TREx D1 cells, calcium flux, dopamine EC80; hits give low values. D(1A) dopamine receptor (Homo sapiens), P21728. AID 504652, 2011; in the data active = activity change below about -30%; also: % is scaled to controls: 0 for no effect and ±100 for the full control effect
#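 Allosteric or orthosteric antagonism assessed as attenuation of the calcium response to EC80 dopamine, added 180 s after compound, in induced HEK293 Trex D1 cells loaded with no-wash calcium dye.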
# D1 ag: Allosteric Agonists of the Human D1 Dopamine Receptor: qHTS. HEK293 T-REx D1 cells, calcium flux, agonist mode. 1% of 360,000 active. AID 504660, 2011. activation, % at 2 µM; also: 0% is about no effect
#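 Agonism was scored from calcium flux recorded over 180 s (1 read/s) after pintool compound addition, following a 10-cycle baseline. Cells were inducible force-coupled HEK293 TREx D1, plated overnight at 30 C and loaded with no-wash calcium dye.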
# TRHR ag: qHTS for Small Molecule Agonists and Allosteric Enhancers of Human TRH Receptor: Primary Screen for Agonists; TRHR cells, calcium flux fluo-8, FDSS agonist mode; 0.18% of 360,000 active; activation, % at 2 µM; also: 0% is about no effect
# Target sequence (P34981 whole entry, looked up): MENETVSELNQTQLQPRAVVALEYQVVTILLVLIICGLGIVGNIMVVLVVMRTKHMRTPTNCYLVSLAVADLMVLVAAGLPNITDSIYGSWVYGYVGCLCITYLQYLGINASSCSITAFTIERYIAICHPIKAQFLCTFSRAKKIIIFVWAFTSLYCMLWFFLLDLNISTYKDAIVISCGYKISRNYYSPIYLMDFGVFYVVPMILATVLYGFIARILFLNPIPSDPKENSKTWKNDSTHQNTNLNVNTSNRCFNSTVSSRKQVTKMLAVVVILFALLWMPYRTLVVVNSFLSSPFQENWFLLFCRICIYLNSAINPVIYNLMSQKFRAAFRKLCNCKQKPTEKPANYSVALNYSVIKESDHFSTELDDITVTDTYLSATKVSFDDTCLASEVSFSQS
#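 Fluo-8-loaded TRHR cells; 10 s baseline, compound added, kinetic Ca2+ fluorescence read 1/s, agonist mode.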
# D1 potentiator: Potentiators of Human D1 Dopamine Receptor: qHTS; AID 504651, 2011; HEK293 TREx D1 cells, calcium flux, dopamine EC20 potentiation; 0.036% of 360,000 active; D(1A) dopamine receptor (Homo sapiens), P21728; potentiation, % at 10 µM; in the data active = potentiation above about 30%; also: 0% is about no effect
# TRHR enhancer: qHTS for Small Molecule Agonists and Allosteric Enhancers of Human TRH Receptor: Primary Screen for Enhancers. 0.66% of 360,000 active. enhancement, % at 2 µM. AID 493056, 2011. Thyrotropin-releasing hormone receptor (Homo sapiens), P34981. TRHR cells, fluo-8 calcium fluorescence, EC20 TRH enhancement; in the data active = enhancement above about 30%; also: 0% is about no effect
#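 TRHR-expressing cells loaded with fluo-8 calcium dye were read kinetically (ex 480/em 530) during compound addition, then stimulated with an EC20 of TRH (10 nM final). Enhancement of the Gq-mediated intracellular calcium response was scored.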
# * hit, by the source's call; . = no result given. In the library only some 4.6% were active in any assay of this set; here they are far more common. Rule as the data show it, unless noted: active = activation above about 30%; inactive = the rest.
SMILES,D1 antag,D1 ag,TRHR ag,D1 potentiator,TRHR enhancer
CCOC(=O)c1sc(NC(=O)Nc2ccccc2Cl)cc1C,-39*,15,1,-6,3
CCC1N=C(SC)NC(C)=C1C(=O)c1ccccc1 (configuration not stated),8,3,0,-2,0
c1cc2c3c(cccc3c1)NC1(CCCCCC1)N2,-5,2,1,-1,19
Cc1ccc(C(=O)COC(=O)CCS(=O)(=O)c2ccccc2)cc1[N+](=O)[O-],-3,1,-1,-7,1
CCSc1ncc(Cl)c(C(=O)Nc2c(C(=O)Nc3ccc(Cl)cc3)oc3ccccc23)n1,2,0,0,0,-3
Cc1[nH]c(=S)c(C#N)c(C)c1Cc1ccc(Cl)cc1Cl,-51*,0,0,-5,-1
COc1ccc(NC(=O)c2oc3ccccc3c2NC(=O)C23CC4CC(CC(C4)C2)C3)c(OC)c1,7,5,0,2,11
CCCc1c(O)c2ccccc2[nH]c1=O,7,4,0,-2,0
CCn1cc(/C=C(\NC(=O)c2ccccc2F)C(=O)N2CCOCC2)c2ccccc21,-34*,0,0,-7,-4
Cc1noc(/C=C/N(C)C)c1S(=O)(=O)N1CCN(c2ccccc2)CC1,-37*,1,0,-5,-1
CCOC(=O)c1cccc(NC(=O)CCc2nc(-c3ccc(C)cc3)no2)c1,-22,31*,0,4,5
COc1ccc(-c2csc(NS(=O)(=O)c3ccc([N+](=O)[O-])cc3)n2)cc1,-31*,-1,0,-11,-4
Brc1ccc(Nc2c3c(nc4nncn24)CCC3)cc1,-4,2,-1,-1,-1
Oc1ccc(C=NC2CCCCC2)cc1,-35*,1,0,-8,7
CCOc1ccccc1-c1nnc(SCc2ccc(Cl)cc2)o1,-29,61*,-2,4,4
Cc1c(NC(=O)c2ccc(C(C)(C)C)cc2)cccc1[N+](=O)[O-],-42*,3,0,-15,6
CCOC(=O)c1cnc2ccccc2c1Nc1cccc(OC)c1,-35*,4,0,-1,-4
CCC(C)c1ccccc1NC(=O)c1[nH]c(C)c(C(C)=O)c1C (configuration not stated),6,5,1,0,-8
CCC(=O)OCC(=O)Nc1ncc(C(F)(F)F)cc1Cl,-23,2,1,2,5
CC(=O)Nc1ccc(-c2nnc3n(Cc4ccc(C)cc4)c(=O)c4ccccc4n23)cc1,4,0,-1,-3,-2
CCOC(=O)c1c(NC(=O)COc2ccc(Cl)cc2Cl)sc2c1CCCCC2,19,5,0,5,3
CC1CCN(S(=O)(=O)c2ccc(C(=O)N3CCOCC3)cc2)CC1,-35*,0,0,-6,-6
Cc1oc(-c2ccc(Cl)cc2)nc1CN1CCC(C(=O)NCCCN2CCN(c3cccc(Cl)c3)CC2)CC1,-45*,49*,0,-3,10
CCc1nc(SCC(=O)Nc2cccc3ccccc23)[nH]c(=O)c1C,-18,0,0,-8,-6
NC(=O)NCc1ccccc1Cl,-38*,1,1,-3,-3
SMILES,D1 antag,D1 ag,TRHR ag,D1 potentiator,TRHR enhancer
O=C(Nc1ccc(N=Nc2ccccc2)cc1)c1ccc(Cl)cc1Cl,-38*,-1,1,0,-5
Cn1cnc(S(=O)(=O)NC2CCN(Cc3c(F)cccc3Cl)CC2)c1,-2,2,0,2,-4
O=C(CN1CCN(C2CCCCC2)CC1)c1c[nH]c2ccccc12,-11,7,1,-1,2
CC1Cc2ccccc2N1S(=O)(=O)c1cccc(C(=O)NCc2ccncc2)c1 (configuration not stated),-54*,14,-1,.,2
COc1cc(CNC(C)c2ccccc2)cc(Cl)c1OCC(=O)Nc1ccccc1 (configuration not stated),.,64*,3,-11,-1
CCn1c(SCC(=O)N(C)CC(=O)Nc2cccc(OC)c2)nnc1-c1ccco1,2,4,0,0,27
CCC1=C(OC(=O)N(CC)CC)N2C(=O)OC(=NCCc3c[nH]c4ccccc34)[C@]2(Cc2ccccc2)[C@H]2C1=CC[C@H]1C(=O)N(CC)C(=O)[C@H]12,-21,1,0,-1,4
Cc1ccc(Cn2c(CO)cnc2SCC(=O)Nc2ccc(C)c(Cl)c2)cc1,-7,25,-2,-4,-3
COc1ccc(/C=C2\SC(=S)N(CC3CCCO3)C2=O)cc1 (configuration not stated),2,12,1,0,2
Cc1cc(C(=O)OCC(=O)NCCC(C)C)c2ccccc2n1,-47*,10,0,-4,19
CC(C)(C)c1ccc(S(=O)(=O)NCc2nc3cccnc3n2Cc2ccccc2Cl)cc1,20,2,0,4,-1
CCc1c(C)nc(SCC(=O)N2CCN(c3ccccc3OC)CC2)[nH]c1=O,-4,2,-1,-5,-11
NC(=O)NC(=O)C(Nc1ccc(N2CCCCC2)cc1)c1ccccc1 (configuration not stated),5,3,1,-5,3
O=C(Nc1cccc(S(=O)(=O)N2CCCCC2)c1)c1ccccc1NS(=O)(=O)c1ccc(F)cc1,-52*,41*,0,-8,-8
COc1cc(NS(=O)(=O)c2ccc3oc(=O)c4ncn(C)c4c3c2)cc(OC)c1,-4,1,-1,1,-1
CCOc1ccccc1CN1CCN(C2CCSCC2)CC1CCO (configuration not stated),4,2,0,-2,-6
COc1ccccc1NS(=O)(=O)c1ccc2c(c1)NC(=O)C(C)S2 (configuration not stated),1,32*,0,-4,-10
CCN1CCN(c2cc(C)c3cc(NC(=O)c4ccccc4F)ccc3n2)CC1,-5,-1,0,0,-2
CCSc1oc(-c2ccccc2)nc1S(=O)(=O)c1ccccc1,11,2,-1,10,8
CC(=O)Oc1ccc(/C=C2/Oc3ccccc3C2=O)cc1,11,12,3,1,-7
COC(=O)c1ccc(COC(=O)C(NC(=O)Cc2ccccc2)C(C)C)cc1 (configuration not stated),-32*,6,0,2,24
Cc1ccc(C2=[N+]([O-])C3(CCCCC/C3=N\O)N(O)C2(C)C)o1 (configuration not stated),7,4,1,5,1
